Results: the supplement of paper PMC4466140

What was measured:
Test in all cases: SPOT peptide array binding signal intensity (averaged, normalized) (arbitrary units (background-subtracted, floor 0; scale differs between SH3 domains)); higher = stronger binding of the SH3 domain to the peptide
[1] = target: AgAbp1
How it was run: (§1)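 To measure binding, SH3 domains from four yeast species were fused to GST, expressed in E. coli BL21(DE3) and purified on glutathione Sepharose. Each domain was incubated at 10 μg/ml overnight at 4°C on cellulose membranes with synthetic 15-mer peptides whose cysteines were replaced by serines. Anti-GST antibody, an HRP anti-mouse secondary and luminol were used for detection, and images were quantified with Genespotter. Reported binding signal is normalized, background-subtracted spot intensity averaged over replicates, in arbitrary units that differ between domains.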

[2] = target: AgBbc1
How it was run: as §1

[3] = target: AgBem1-D1
How it was run: as §1

[4] = target: AgBzz1-D1
How it was run: as §1

[5] = target: AgBzz1-D2
How it was run: as §1

[6] = target: AgCyk3
How it was run: as §1

[7] = target: AgFus1
How it was run: as §1

[8] = target: AgHof1
How it was run: as §1

[9] = target: AgHse1
How it was run: as §1

[10] = target: AgLsb1
How it was run: as §1

[11] = target: AgLsb4
How it was run: as §1

[12] = target: AgMyo5
How it was run: as §1

[13] = target: AgNbp2
How it was run: as §1

[14] = target: AgRvs167
How it was run: as §1

[15] = target: AgSho1
How it was run: as §1

[16] = target: AgSla1-D1-D2
How it was run: as §1

[17] = target: AgSla1-D3
How it was run: as §1

[18] = target: CaAbp1-D1
How it was run: as §1

[19] = target: CaAbp1-D2
How it was run: as §1

[20] = target: CaBbc1
How it was run: as §1

[21] = target: CaBem1-D1
How it was run: as §1

[22] = target: CaBzz1-D1
How it was run: as §1

[23] = target: CaBzz1-D2
How it was run: as §1

[24] = target: CaCyk3
How it was run: as §1

[25] = target: CaFus1
How it was run: as §1

[26] = target: CaHof1
How it was run: as §1

[27] = target: CaHse1
How it was run: as §1

[28] = target: CaLsb1
How it was run: as §1

[29] = target: CaLsb4
How it was run: as §1

[30] = target: CaMyo5
How it was run: as §1

[31] = target: CaNbp2
How it was run: as §1

[32] = target: CaRvs167
How it was run: as §1

[33] = target: CaRvs167-3
How it was run: as §1

[34] = target: CaSho1
How it was run: as §1

[35] = target: CaSla1-D1-D2
How it was run: as §1

[36] = target: CaSla1-D3
How it was run: as §1

[37] = target: ScAbp1
How it was run: as §1

[38] = target: ScBbc1
How it was run: as §1

[39] = target: ScBem1-D1
How it was run: as §1

[40] = target: ScBzz1-D1
How it was run: as §1

[41] = target: ScBzz1-D2
How it was run: as §1

[42] = target: ScCyk3
How it was run: as §1

[43] = target: ScFus1
How it was run: as §1

[44] = target: ScHof1
How it was run: as §1

[45] = target: ScHse1
How it was run: as §1

[46] = target: ScLsb1
How it was run: as §1

[47] = target: ScLsb2
How it was run: as §1

[48] = target: ScLsb3
How it was run: as §1

[49] = target: ScLsb4
How it was run: as §1

[50] = target: ScMyo3
How it was run: as §1

[51] = target: ScMyo5
How it was run: as §1

[52] = target: ScNbp2
How it was run: as §1

[53] = target: ScPex13
How it was run: as §1

[54] = target: ScRvs167
How it was run: as §1

[55] = target: ScSho1
How it was run: as §1

[56] = target: ScSla1-D1-D2
How it was run: as §1

[57] = target: ScSla1-D3
How it was run: as §1

[58] = target: SpAbp1-D1
How it was run: as §1

[59] = target: SpBbc1
How it was run: as §1

[60] = target: SpBzz1-D1
How it was run: as §1

[61] = target: SpBzz1-D2
How it was run: as §1

[62] = target: SpCyk3
How it was run: as §1

[63] = target: SpHof1
How it was run: as §1

[64] = target: SpHof1-2
How it was run: as §1

[65] = target: SpHof1-3
How it was run: as §1

[66] = target: SpHse1
How it was run: as §1

[67] = target: SpLsb1
How it was run: as §1

[68] = target: SpLsb4
How it was run: as §1

[69] = target: SpMyo1
How it was run: as §1

[70] = target: SpNbp2
How it was run: as §1

[71] = target: SpPex13
How it was run: as §1

[72] = target: SpRvs167
How it was run: as §1

[73] = target: SpSla1-D1-D2
How it was run: as §1

[74] = target: SpSla1-D3
How it was run: as §1

Binder: AAAPKHAPPPVPNET
- SPOT peptide array binding signal intensity [1]: ≤ 0
- SPOT peptide array binding signal intensity [2]: ≤ 0
- SPOT peptide array binding signal intensity [3]: ≤ 0
- SPOT peptide array binding signal intensity [4]: 96
- SPOT peptide array binding signal intensity [5]: ≤ 0
- SPOT peptide array binding signal intensity [6]: ≤ 0
- SPOT peptide array binding signal intensity [7]: ≤ 0
- SPOT peptide array binding signal intensity [8]: ≤ 0
- SPOT peptide array binding signal intensity [9]: ≤ 0
- SPOT peptide array binding signal intensity [10]: ≤ 0
- SPOT peptide array binding signal intensity [11]: ≤ 0
- SPOT peptide array binding signal intensity [12]: 2020
- SPOT peptide array binding signal intensity [13]: ≤ 0
- SPOT peptide array binding signal intensity [14]: ≤ 0
- SPOT peptide array binding signal intensity [15]: ≤ 0
- SPOT peptide array binding signal intensity [16]: ≤ 0
- SPOT peptide array binding signal intensity [17]: 11
- SPOT peptide array binding signal intensity [18]: ≤ 0
- SPOT peptide array binding signal intensity [19]: ≤ 0
- SPOT peptide array binding signal intensity [20]: ≤ 0
- SPOT peptide array binding signal intensity [21]: ≤ 0
- SPOT peptide array binding signal intensity [22]: 1240
- SPOT peptide array binding signal intensity [23]: 66.8
- SPOT peptide array binding signal intensity [24]: ≤ 0
- SPOT peptide array binding signal intensity [25]: ≤ 0
- SPOT peptide array binding signal intensity [26]: ≤ 0
- SPOT peptide array binding signal intensity [27]: ≤ 0
- SPOT peptide array binding signal intensity [28]: ≤ 0
- SPOT peptide array binding signal intensity [29]: ≤ 0
- SPOT peptide array binding signal intensity [30]: 795
- SPOT peptide array binding signal intensity [31]: ≤ 0
- SPOT peptide array binding signal intensity [32]: ≤ 0
- SPOT peptide array binding signal intensity [33]: 0.5
- SPOT peptide array binding signal intensity [34]: ≤ 0
- SPOT peptide array binding signal intensity [35]: ≤ 0
- SPOT peptide array binding signal intensity [36]: ≤ 0
- SPOT peptide array binding signal intensity [37]: ≤ 0
- SPOT peptide array binding signal intensity [38]: ≤ 0
- SPOT peptide array binding signal intensity [39]: ≤ 0
- SPOT peptide array binding signal intensity [40]: 413
- SPOT peptide array binding signal intensity [41]: ≤ 0
- SPOT peptide array binding signal intensity [42]: ≤ 0
- SPOT peptide array binding signal intensity [43]: ≤ 0
- SPOT peptide array binding signal intensity [44]: ≤ 0
- SPOT peptide array binding signal intensity [45]: ≤ 0
- SPOT peptide array binding signal intensity [46]: ≤ 0
- SPOT peptide array binding signal intensity [47]: ≤ 0
- SPOT peptide array binding signal intensity [48]: ≤ 0
- SPOT peptide array binding signal intensity [49]: ≤ 0
- SPOT peptide array binding signal intensity [50]: 1370
- SPOT peptide array binding signal intensity [51]: 1840
- SPOT peptide array binding signal intensity [52]: ≤ 0
- SPOT peptide array binding signal intensity [53]: ≤ 0
- SPOT peptide array binding signal intensity [54]: 0.167
- SPOT peptide array binding signal intensity [55]: ≤ 0
- SPOT peptide array binding signal intensity [56]: ≤ 0
- SPOT peptide array binding signal intensity [57]: ≤ 0
- SPOT peptide array binding signal intensity [58]: ≤ 0
- SPOT peptide array binding signal intensity [59]: 1.5
- SPOT peptide array binding signal intensity [60]: ≤ 0
- SPOT peptide array binding signal intensity [61]: ≤ 0
- SPOT peptide array binding signal intensity [62]: ≤ 0
- SPOT peptide array binding signal intensity [63]: ≤ 0
- SPOT peptide array binding signal intensity [64]: ≤ 0
- SPOT peptide array binding signal intensity [65]: 5.75
- SPOT peptide array binding signal intensity [66]: 58.8
- SPOT peptide array binding signal intensity [67]: ≤ 0
- SPOT peptide array binding signal intensity [68]: ≤ 0
- SPOT peptide array binding signal intensity [69]: 1720
- SPOT peptide array binding signal intensity [70]: ≤ 0
- SPOT peptide array binding signal intensity [71]: ≤ 0
- SPOT peptide array binding signal intensity [72]: ≤ 0
- SPOT peptide array binding signal intensity [73]: ≤ 0
- SPOT peptide array binding signal intensity [74]: ≤ 0

Binder: FIRKRAPTPPAPSRS
- SPOT peptide array binding signal intensity [1]: 948
- SPOT peptide array binding signal intensity [2]: 334
- SPOT peptide array binding signal intensity [3]: 340
- SPOT peptide array binding signal intensity [4]: 224
- SPOT peptide array binding signal intensity [5]: 120
- SPOT peptide array binding signal intensity [6]: 1
- SPOT peptide array binding signal intensity [7]: 203
- SPOT peptide array binding signal intensity [8]: 65.2
- SPOT peptide array binding signal intensity [9]: 312
- SPOT peptide array binding signal intensity [10]: 1090
- SPOT peptide array binding signal intensity [11]: 60
- SPOT peptide array binding signal intensity [12]: 1.75
- SPOT peptide array binding signal intensity [13]: 1060
- SPOT peptide array binding signal intensity [14]: 5.67
- SPOT peptide array binding signal intensity [15]: 14
- SPOT peptide array binding signal intensity [16]: 196
- SPOT peptide array binding signal intensity [17]: 23.2
- SPOT peptide array binding signal intensity [18]: 2450
- SPOT peptide array binding signal intensity [19]: 734
- SPOT peptide array binding signal intensity [20]: 641
- SPOT peptide array binding signal intensity [21]: 813
- SPOT peptide array binding signal intensity [22]: 1840
- SPOT peptide array binding signal intensity [23]: 4040
- SPOT peptide array binding signal intensity [24]: 19.5
- SPOT peptide array binding signal intensity [25]: 334
- SPOT peptide array binding signal intensity [26]: 0.5
- SPOT peptide array binding signal intensity [27]: 10.8
- SPOT peptide array binding signal intensity [28]: 167
- SPOT peptide array binding signal intensity [29]: 198
- SPOT peptide array binding signal intensity [30]: 12.8
